High-throughput results deposited in PubChem BioAssay by National Center for Advancing Translational Sciences (NCATS).
AMA1-RON2 inh = qHTS for Inhibitors of AMA1-RON; Towards Development of Antimalarial Drug Lead: Primary Screen. Plasmodium falciparum AMA1 (3D7) - RON2 peptide interaction. AlphaScreen AMA1-biotinylated RON2 peptide binding. Potency, µM (top dose mostly 58.2 µM), actives largely listed as inhibitors. 0.2% of 360,000 active; note: nearly all actives have a fitted effect of over 45% in size
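AMA1 (3D7) with his tag at 25 nM final met compounds first, then biotinylated RON2 peptide at 25 nM; detection used donor plus acceptor beads, 10 µg/mL apiece, read by AlphaScreen after 30 min at room temperature.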
LmPK inh = qHTS Assay for Inhibitors of Leishmania Mexicana Pyruvate Kinase (LmPK). Q27686. purified LmPK, Kinase-Glo ATP luminescence, 1 h. Potency, µM (highest dose often 57.5 µM), most hits filed as inhibitors. 0.37% of 290,000 active. AID 1721, 2009
Target sequence (Q27686 whole entry, looked up): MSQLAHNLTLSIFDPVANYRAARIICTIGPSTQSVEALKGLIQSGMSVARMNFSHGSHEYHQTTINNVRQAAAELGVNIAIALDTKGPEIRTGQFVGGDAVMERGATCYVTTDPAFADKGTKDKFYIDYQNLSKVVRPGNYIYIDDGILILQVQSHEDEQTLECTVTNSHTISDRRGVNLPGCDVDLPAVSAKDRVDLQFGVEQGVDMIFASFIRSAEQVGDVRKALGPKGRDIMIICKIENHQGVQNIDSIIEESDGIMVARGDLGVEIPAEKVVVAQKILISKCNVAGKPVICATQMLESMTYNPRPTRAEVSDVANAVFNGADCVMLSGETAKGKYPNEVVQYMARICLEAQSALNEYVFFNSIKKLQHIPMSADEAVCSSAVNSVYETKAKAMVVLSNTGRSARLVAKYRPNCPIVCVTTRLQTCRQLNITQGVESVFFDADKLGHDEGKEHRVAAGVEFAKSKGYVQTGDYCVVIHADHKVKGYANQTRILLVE
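In 50 mM imidazole pH 7.2 with 7 mM MgCl2, LmPK (0.1 nM) turned over PEP (0.5 mM) and ADP (0.1 mM) for 1 h at room temperature. Luciferase read-out of ATP.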
NS1 function inh = qHTS Assay for Inhibitors of Influenza NS1 Protein Function; Potency, µM (series often up to 46.1 µM); 0.4% of 270,000 active; AID 2326, 2010; calls by dose curve; note: actives are rising curves; nearly all actives have a fitted effect of over 50% in size
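Recovery from NS1-induced slow growth read by OD600 in budding yeast switched to galactose assay medium (pH 6.0, -URA) at 1:100 dilution. Compound 23 nl per well; the matching strain lacking NS1 serves as control.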
RE007 growth inh = qHTS Assay for Inhibitors of the HIV-1 protein Vpr. Potency, µM (doses to about 92.2 µM), actives largely listed as inhibitors. 0.21% of 360,000 active. S. pombe RE007 Vpr strain, BacTiter-Glo ATP luminescence, 24 h; active = well fitted falling curve with a large enough effect; inconclusive = small, poorly fitted or top-dose-only effect; inactive = no such curve, though single readings can be large or run the other way; note: nearly all actives have a fitted effect of over 50% in size
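Fission yeast strain RE007, carrying one chromosomally integrated HIV-1 vpr copy, was seeded at OD 0.01 in PMG+AL medium with 23 nL pinned compound. After 24 h at 30 °C and 99% humidity, viability was read by BacTiter-Glo luminescence.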
Tb PYK inh = qHTS of Trypanosoma Brucei Inhibitors; pyruvate kinase (Trypanosoma brucei), Q57TT1; TbPYK enzyme, Kinase-Glo Plus ATP luminescence, 45 min; Potency, µM (highest dose often 76.8 µM), usual class: inhibitors; 0.12% of 410,000 active; note: nearly all actives have a fitted effect of over 50% in size
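TbPYK + substrate in 50 mM TEA pH 7.2, 100 mM KCl, 10 mM MgCl2, 0.05% BSA, 0.01% Tween-20; cpd pinned; ADP 130 uM final; 45 min RT; Kinase-Glo Plus 10 min; luminescence endpoint.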
Numbers stand for hits; n = inactive; u = inconclusive; x = not tested or not shown; [ ] = remark or other dose. Only some compounds are listed: those with a hit (about 0.92% of all), similar ones and a draw of the others. Unless noted, calls come from the whole dose curve; as a rule, active = well fitted curve in the direction sought with a large enough effect; inconclusive = small, poorly fitted or top-dose-only effect, or another doubt; inactive = no such curve, though single readings can be large; an effect the other way counts as inactive or inconclusive.

SMILES	AMA1-RON2 inh	LmPK inh	NS1 function inh	RE007 growth inh	Tb PYK inh
CC(C)Oc1ccc(Cn2c(-c3ccco3)n[nH]c2=S)cc1	n	14.1µM	n	n	2.51µM
Cc1cc(Nc2ccccc2)c2c([N+](=O)[O-])cc(C)c(C)c2n1	u	n	n	n	n
CC(=O)C1=C(C)NC(SCC(N)=O)=C(C#N)C1C (stereo unspecified)	n	n	n	n	8.9µM
Nn1c(-c2ccco2)n[nH]c1=S	n	n	n	n	n
Nc1cc2sc(-c3ccc(C(=O)O)cc3)nc2cc1Cl	n	16µM	n	u	u
CCCCCSc1nnc2c(n1)OC(c1ccc(C)s1)N(C(C)=O)c1ccccc1-2 (stereo unspecified)	x	x	x	x	n
COc1cccc(Nc2ccccc2C(=O)O)c1	n	n	n	n	n
O=S(=O)(O)/C(=C\c1ccccc1)c1ccccc1 (tested in a mixture with another compound)	x	x	n	x	x
COc1ccccc1Nc1nnc(SCC2CCCCO2)s1 (stereo unspecified)	n	14µM	x	n	n
Cc1cc2nc(/C=C/c3nc4cc(C)c(C)cc4[nH]3)[nH]c2cc1C	n	n	n	x	n
Cc1ccccc1C(=O)N1Cc2cnnn2-c2ccccc2C1C#N (stereo unspecified)	n	x	x	n	n
CN(C)[C@@H]1C(=O)C(C(N)=O)=C(O)[C@@]2(O)C(=O)C3=C(O)c4c(O)cccc4[C@@](C)(O)[C@H]3[C@H](O)[C@@H]12	1µM	n	n	n[18.4 µM]	n
Cc1ccccc1-n1c(SCC(=O)c2c(N)n(C)c(=O)n(C)c2=O)nnc1-c1cccnc1	n	n	n	n	n
NCCCNCCCCNC(=O)C(O)NC(=O)CCCCCCN=C(N)N (stereo unspecified)	x	x	x	x	n
COc1ccc2[nH]c(=O)cc(C(=O)O)c2c1	22.4µM	n	n	n	n
CCCCN1C(=O)/C(=C/C=C2\SCCN2C)SC1=S	10µM	n	x	n	n
COc1cc(SC)ccc1C(=O)NNC(=O)c1cc(C)oc1C	n	x	x	12.6µM	u
Cc1ccc(C)c(NC(=O)c2cc3ccccn3n2)c1	n	n	n	n	n
COc1ccc(C(CCNCc2ccc(N(C)C)cc2)c2ccccc2OC)cc1 (stereo unspecified)	12.6µM	n	n	n	n
COc1ccccc1-n1c(COc2ccccc2-c2ccccc2)nnc1SCC(=O)c1c(N)n(C)c(=O)n(C)c1=O	n	n	3.55µM	n	n
COc1ccc2[nH]c(=O)c(C(=O)O)cc2c1	n	n	x	n	n
CC1CSc2nc3sc4c(c3c(=O)n21)CCCC4 (stereo unspecified)	n	n	n	22.4µM	n
c1c2c(cc3sc(N4CCOCC4)nc13)OCCO2	n	14.1µM	n	u	u
CCCCCCC(=O)O[C@@H]1CC[C@H]2[C@@H]3CCc4cc(O)ccc4[C@H]3CC[C@]12C	x	x	x	x	n
CC(=O)C1=C(C)NC(SCC(=O)c2ccc(F)cc2)=C(C#N)C1CC(C)C (stereo unspecified)	n[2.32 µM]	n	u	n	14µM
SMILES	AMA1-RON2 inh	LmPK inh	NS1 function inh	RE007 growth inh	Tb PYK inh
CSc1nc(N(C)CCO)c2sc3nc(-c4ccco4)c4c(c3c2n1)CCC4	11.9µM	n	u	n	n
Nc1ccccc1N=c1ssnc1Cl	n	n	x	n	u
O=c1c2c3c(sc2nc2n1CCCS2)CCCC3	n	n	n	u	n
Cc1ccccc1Nc1nnc(SCC2CCCCO2)s1 (stereo unspecified)	n	u	n	n	n
N[C@@H](C(=O)N[C@H]1C(=O)N2C(C(=O)O)=C(Cl)CC[C@H]12)c1ccccc1	x	x	x	x	n
O=C(Nc1ccccc1)Nc1nnc(-c2ccccc2)o1	n	n	n	n	n
O=C(O)c1ccc2nc(-c3ccccc3)sc2c1	n	u	n	n	n
COc1ccc(CN(CCC#N)C(=S)NC(=O)c2ccccc2)cc1	n	20µM	n	n	u
CC(C)(O)C1Cc2cc(/C=C/C(=O)O)c(O)cc2O1 (stereo unspecified)	n	28.2µM	n	u	u
CN(C)CCCO[C@H]1C([C@H](O)CO)O[C@@H]2OC(C)(C)O[C@@H]21 (stereo partly specified)	x	x	n	x	x
COC(=O)[C@]12CCC(C)(C)C[C@@H]1[C@@H]1C(=O)C=C3[C@@]4(C)C=C(C#N)C(=O)C(C)(C)[C@@H]4CC[C@@]3(C)[C@]1(C)CC2	x	x	x	x	n
C[CH2][Hg][S]c1ccccc1C(=O)O	n	x	x	n	11.2µM
CC(C)Cn1c(N)c(C(=O)COC(=O)c2cc(-c3ccco3)nc3ccccc23)c(=O)n(C)c1=O	n	n	u	n	n
COc1ccc(-c2cc(=S)ss2)cc1	x	x	x	x	n
Cc1c(C(=O)Oc2cccc3cccnc23)oc2ccccc12	n	n	n	39.8µM	n
CO/N=C(/C(=O)N[C@@H]1C(=O)N2C(C(=O)O)=C(CSC(=O)c3ccco3)CSC12)c1csc(N)n1 (stereo partly specified)	x	x	x	x	n
Cc1ccccc1-c1ccc2n1Cc1cnnn1-c1ccccc1-2	25.1µM	x	x	n	n
CN1CCC[C@@H]1c1cccnc1.O=C(O)c1ccccc1O.O=C([OH2+])c1ccccc1O.O=C([OH2+])c1ccccc1O.[Mn]	x	x	n	x	x
O=C(CSc1nc(-c2ccncc2)nn1CC(=O)N1CCCCC1)NC1CCCC1	3.77µM	n	n	n	n
